Screening data (PubChem BioAssay)
TRHR ag: qHTS for Small Molecule Agonists and Allosteric Enhancers of Human TRH Receptor: Primary Screen for Agonists; Thyrotropin-releasing hormone receptor (Homo sapiens), P34981; AID 493084, 2011; activation, % at 2 µM; TRHR cells, calcium flux fluo-8, FDSS agonist mode; 0.18% of 360,000 active; note: 0% is about no effect
Target sequence (P34981 whole entry, looked up): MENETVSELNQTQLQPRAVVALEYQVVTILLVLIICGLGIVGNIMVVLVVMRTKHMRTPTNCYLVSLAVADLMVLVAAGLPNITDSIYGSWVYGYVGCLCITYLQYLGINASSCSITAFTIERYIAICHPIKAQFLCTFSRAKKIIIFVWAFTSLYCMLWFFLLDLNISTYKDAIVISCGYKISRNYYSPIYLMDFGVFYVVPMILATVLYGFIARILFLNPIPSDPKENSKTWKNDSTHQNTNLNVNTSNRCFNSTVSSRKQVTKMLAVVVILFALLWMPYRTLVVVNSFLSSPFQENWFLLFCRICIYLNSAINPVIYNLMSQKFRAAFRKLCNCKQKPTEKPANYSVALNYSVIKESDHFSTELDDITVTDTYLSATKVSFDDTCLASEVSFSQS
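TRHR-expressing cells, plated overnight in medium with 10% serum, were loaded with fluo-8 calcium dye at room temperature. After a 10 s baseline, library compound was pin-added and calcium release was recorded kinetically (ex 480/em 530) as agonist response.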
D1 ag: Allosteric Agonists of the Human D1 Dopamine Receptor: qHTS | HEK293 T-REx D1 cells, calcium flux, agonist mode | 1% of 360,000 active | activation, % at 2 µM | D(1A) dopamine receptor (Homo sapiens), P21728; note: 0% is about no effect
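Agonism was scored from calcium flux recorded over 180 s (1 read/s) after pintool compound addition, following a 10-cycle baseline. Cells were inducible force-coupled HEK293 TREx D1, plated overnight at 30 C and loaded with no-wash calcium dye.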
USP1 inh: Inhibitors of USP1/UAF1: Primary Screen; Ubiquitin carboxyl-terminal hydrolase 1 (Homo sapiens), O94782; recombinant USP1/UAF1, Ub-Rhodamine cleavage fluorescence; Potency, µM (doses to about 57.1 µM), for the others: at the top dose activity change, negative = inhibition, hits mostly inhibitors; 0.23% of 390,000 active; active = well fitted inhibition curve with a large enough effect; inconclusive = small, poorly fitted or top-dose-only effect; inactive = no such curve, though single readings can be large or run the other way; note: potency is the fitted concentration of half-maximal effect; % is set by controls: 0 for no effect and ±100 for the full control effect; nearly all actives have a fitted effect of over 60% in size
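1 nM enzyme complex + cpd, 15 min RT; start with Ub-Rho 150nM final; kinetic fluorescence ex 480/em 540, 6 reads q60 s. Buffer 50mM HEPES pH 7.8, 0.5mM EDTA, 0.1 mg/ml BSA, 1mM TCEP, 0.01% Tween-20.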
D1 potentiator: Potentiators of Human D1 Dopamine Receptor: qHTS; potentiation, % at 10 µM; D(1A) dopamine receptor (Homo sapiens), P21728; 0.036% of 360,000 active; HEK293 TREx D1 cells, calcium flux, dopamine EC20 potentiation; AID 504651, 2011; in the data active = potentiation above about 30%; note: 0% is about no effect
D1 antagonist: Antagonist of Human D 1 Dopamine Receptor: qHTS; HEK293 TREx D1 cells, calcium flux, dopamine EC80; stronger effect = lower value; activity change, negative = inhibition, % at 10 µM; 3.2% of 360,000 active; AID 504652, 2011; in the data active = activity change below about -30%; note: % is set by controls: 0 for no effect and ±100 for the full control effect
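Calcium flux readout: force-coupled, inducible Hek293 Trex D1 line, cells induced overnight at 30 C with tetracycline, dye-loaded 30–90 min at RT. Antagonism scored against EC80 dopamine challenge given 180 s after compound.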
TRHR PAM: qHTS for Small Molecule Agonists and Allosteric Enhancers of Human TRH Receptor: Primary Screen for Enhancers. TRHR cells, fluo-8 calcium fluorescence, EC20 TRH enhancement. enhancement, % at 2 µM. 0.66% of 360,000 active. AID 493056, 2011; in the data active = enhancement above about 30%; note: 0% is about no effect
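TRHR-expressing cells loaded with fluo-8 calcium dye were read kinetically (ex 480/em 530) during compound addition, then stimulated with an EC20 of TRH (10 nM final). Enhancement of the Gq-mediated intracellular calcium response was scored.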
An asterisk follows results filed as active; ? = inconclusive; nt = not tested or not shown; ! = a repeat was not active; [ ] = dose if it differs, or a comment. A selection: hits, their analogues and other compounds. The true share with any hit is near 4.4%. Cut-off read from the data, not from the text of the source, unless noted: active = activation above about 30%; inactive = the rest.

SMILES | TRHR ag | D1 ag | USP1 inh | D1 potentiator | D1 antagonist | TRHR PAM
COc1ccc(CCNC(=O)C(=O)NCC(c2ccco2)S(=O)(=O)c2ccc(F)cc2)cc1 (configuration not stated) | 0 | 3 | 2% | -1 | nt | 36*
O=C(c1cc(-c2cccs2)on1)N1CCN(c2ccccc2)CC1 | 0 | 5 | -17% | -10 | -38* | -6
CCOc1ccc(CCNC(=O)c2cnc3sc(N4CCC(C)CC4)nn3c2=O)cc1 | 0 | 2 | -10% | 0 | 11 | -3
COc1ccccc1C(CCNCc1ccccc1)c1ccc(OC(C)C)cc1 (configuration not stated) | 1 | 28 | -13% | 12 | 12 | 18
CCOc1ccc(CNC(=O)c2cnc3sc(N(CC)CC)nn3c2=O)cc1OC | 0 | 0 | -7% | -5 | -8 | 2
CC1CC(=O)N(CC(=O)Nc2ccc(F)cc2F)c2ccccc2S1 (configuration not stated) | 0 | 1 | -24% | 1 | 5 | 6
COc1ccc(CCNS(=O)(=O)c2ccc(F)c(C(=O)Nc3ccc(Cl)cc3)c2)cc1OC | 0 | 0 | -17% | -3 | -30 | -5
CC(=O)CC(=O)Nc1cccc2c1CCCC2 | 0 | 4 | 4% | -1 | 7 | 4
Cc1ccc(S(=O)(=O)/N=C2\C=C(Nc3cccc(C(=O)O)c3)C(=O)c3ccccc32)cc1 | 0 | 3 | 14µM* | -7 | 7 | 0
CCOC(=O)C1CCN(S(=O)(=O)c2ccc(C)c(C)c2)CC1 | 0 | 1 | -8% | 2 | -5 | 32*
N#CC1=C(N)S[C@@H](C(=O)c2ccc(F)cc2)[C@@H]1c1cccs1 | 1 | 3 | -8% | -8 | -43* | 3
CCCCNC(=O)CC1Nc2cc(C)c(C)cc2NC1=O (configuration not stated) | 0 | 3 | ? | -1 | -9 | 4
CC(C)c1ccccc1Oc1c(C(F)(F)F)oc2c(CN3CCN(C)CC3)c(O)ccc2c1=O | 0 | 13 | 11% | -1 | -33* | 7
COc1ccc(C(C)=O)cc1CN(c1ccccc1OC)S(=O)(=O)c1cccs1 | -1 | 5 | -14% | 1 | -94* | 1
Cc1ccccc1Nc1c(-c2ccc(N3CCOCC3)cc2)nc2ccccn12 | 0 | -2 | -7% | 2 | 17 | 5
COc1ccc(CNC(=O)c2cnn(-c3ccccc3)c2-n2cccc2)cc1OC | 0 | 16 | ? | -7 | -23 | 10
O=c1c2cnn(-c3ccccc3)c2ncn1Cc1ccccn1 | 0 | 3 | -22% | 8 | -41* | -2
O=C(NC1CCCC1)C(=O)N(Cc1cccnc1)C(C(=O)NCc1ccco1)c1ccccc1F (configuration not stated) | 0 | 1 | -17% | -4 | -5 | -2
CCOc1ccc(-c2nonc2NC(=O)c2oc3ccc(Cl)cc3c2C)cc1 | 0 | 1 | -15% | 3 | -32* | -1
COc1cc(/C=C2/SC(=Nc3ccc(O)cc3)NC2=O)cc(OC)c1O | 70* | 47* | -25% | -4 | -5 | 6
Cc1cccc(N2CCN(c3ccc(C(=O)O)cc3NC(=O)c3cccc(Cl)c3)CC2C)c1 (configuration not stated) | 0 | 2 | -20% | 0 | -7 | -5
CCOCCc1nn2c(=O)cc(COC(=O)CNC(=O)c3cccc(C)c3)nc2s1 | 0 | 7 | -15% | -1 | -5 | -4
COc1ccccc1N1CCN(C(=O)C2CCN(S(=O)(=O)Cc3ccccc3)CC2)CC1 | -1 | 0 | ? | -1 | 5 | -2
CCOc1cc(-c2nnc(SCC(=O)NCc3ccccc3)nc2-c2ccc(OC)c(OCC)c2)ccc1OC | 0 | 4 | 11% | -2 | -8 | 6
O=C(c1cccc(S(=O)(=O)N2CCc3ccccc32)c1)N1CCc2ccccc2C1 | 1 | 11 | -23% | nt | -82* | -3
SMILES | TRHR ag | D1 ag | USP1 inh | D1 potentiator | D1 antagonist | TRHR PAM
COC(=O)N1C(=O)[C@](c2ccsc2)(C(C)C)N1C(=O)OC | 0 | 2 | -28% | -8 | -67* | -6
COc1ccc(CCNC(=O)c2ccc3c(c2)N(Cc2ccc(Cl)cc2)C(=O)c2ccccc2S3)cc1OC | 1 | 4 | 2% | -3 | -13 | -3
O=c1c2c([N+](=O)[O-])cc([N+](=O)[O-])cc2sn1Cc1ccccc1 | 1 | 51* | -18% | -5 | -29 | 6
Nc1ccc(Oc2ccc3nc(-c4ccccc4)c(-c4ccccc4)nc3c2)cc1 | 0 | 1 | -11% | 3 | 2 | 15
COc1ccccc1CNC(=O)c1sc2nc3n(c(=O)c2c1C)CCC3 | 0 | 0 | 16% | -4 | 4 | -4
O=C(N/N=C/c1cccnc1)c1ccc(NC(=O)c2ccccc2Cl)cc1 | 1 | 0 | -6% | -5 | -2 | 31*
COc1cc(-c2nnc(-c3ccc(N4CCOCC4)cc3)o2)cc(OC)c1OC | -1 | 2 | 0% | 1 | -20 | 5
Cc1cccc(OCC(=O)Nc2cccc3cccnc23)c1C | -1 | 5 | -33% | 1 | -45* | 5
Cc1cc(/C=C2\SC(=O)NC2=O)c(C)n1-c1ccc(N(C)C)cc1 | 0 | -3 | -8% | -10 | -52* | -1
CCOc1ccc(CN2CCN(C3CCC3)CC2CCO)cc1 (configuration not stated) | 1 | -1 | 5% | 2 | 0 | -3
Cc1nc2ccccn2c1C(=O)NNS(=O)(=O)c1ccc(Cl)cc1 | -1 | 13 | -10% | -1 | -15 | 33*
Cc1cc(C)n(C(C)CC(=O)Nc2cccc(C#N)c2)n1 (configuration not stated) | 0 | 0 | 6% | -6 | -5 | 13
COc1ccccc1OCC(O)CN1CCN(C(=O)c2ccccc2)CC1 (configuration not stated) | 1 | 1 | -10% | 1 | -36* | -3
CC(C)c1ccc(NC(=O)CSc2nc3ccccc3nc2Cc2ccccc2)cc1 | 1 | 2 | -19% | -1 | -13 | 1
NC(=O)c1ccsc1NC(=O)COC(=O)Cc1ccsc1 | 1 | 10 | -10% | -8 | -39* | -9
Cc1ccc(NC(=O)CSc2nc(-c3cccs3)nc3cc(=O)[nH]n23)cc1C | -1 | 2 | -22% | -3 | -6 | -5
CC(=O)N1CCCc2cc(S(=O)(=O)N3CCCC(C(=O)NCc4ccccc4)C3)ccc21 (configuration not stated) | 0 | 8 | -19% | -2 | -30*! | -4
N#C/C(=C\c1cccnc1)C(=O)Nc1cccc(Cl)c1 | -1 | 7 | -16% | -2 | -7 | 8
